The text below walks through data of PubChem BioAssay (NCATS).

Structures are written as SMILES. Inconclusive results are not listed. A number with no mark means an inactive call. Calls of active or inactive are those of the source. Calls come from the whole dose curve; as a rule, active = well fitted inhibition curve with a large enough effect; inconclusive = small, poorly fitted or top-dose-only effect; inactive = flat fitted curve, though single readings scatter.
% is set by controls: 0 for no effect and ±100 for the full control effect; potency is the fitted concentration of half-maximal effect.

In the test the target is Voltage-gated inwardly rectifying potassium channel KCNH2 (Homo sapiens) (UniProt Q12809). Put plainly: qHTS Assay for Small Molecule Inhibitors of the Human hERG Channel Activity (AID 588834). For activity change, negative = inhibition: top concentration of the series differs between compounds.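 Note: lower thallium flux fluorescence means stronger hERG block; nearly all actives have a fitted effect of over 50% in size.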 To be noted: U2OS BacMam hERG, FluxOR thallium flux fluorescence; series mostly up to 46.1 µM; activity change, negative = inhibition: at the top concentration. The method in brief: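 Measured: FluxOR fluorescence after thallium stimulation in U2OS cells transduced with hERG by baculovirus. Compounds pre-incubated around 10 min; medium Opti-MEM with 2% FCS. AC50 from Hill equation.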
Sequence of Voltage-gated inwardly rectifying potassium channel KCNH2 (Homo sapiens) (Q12809 whole entry, looked up): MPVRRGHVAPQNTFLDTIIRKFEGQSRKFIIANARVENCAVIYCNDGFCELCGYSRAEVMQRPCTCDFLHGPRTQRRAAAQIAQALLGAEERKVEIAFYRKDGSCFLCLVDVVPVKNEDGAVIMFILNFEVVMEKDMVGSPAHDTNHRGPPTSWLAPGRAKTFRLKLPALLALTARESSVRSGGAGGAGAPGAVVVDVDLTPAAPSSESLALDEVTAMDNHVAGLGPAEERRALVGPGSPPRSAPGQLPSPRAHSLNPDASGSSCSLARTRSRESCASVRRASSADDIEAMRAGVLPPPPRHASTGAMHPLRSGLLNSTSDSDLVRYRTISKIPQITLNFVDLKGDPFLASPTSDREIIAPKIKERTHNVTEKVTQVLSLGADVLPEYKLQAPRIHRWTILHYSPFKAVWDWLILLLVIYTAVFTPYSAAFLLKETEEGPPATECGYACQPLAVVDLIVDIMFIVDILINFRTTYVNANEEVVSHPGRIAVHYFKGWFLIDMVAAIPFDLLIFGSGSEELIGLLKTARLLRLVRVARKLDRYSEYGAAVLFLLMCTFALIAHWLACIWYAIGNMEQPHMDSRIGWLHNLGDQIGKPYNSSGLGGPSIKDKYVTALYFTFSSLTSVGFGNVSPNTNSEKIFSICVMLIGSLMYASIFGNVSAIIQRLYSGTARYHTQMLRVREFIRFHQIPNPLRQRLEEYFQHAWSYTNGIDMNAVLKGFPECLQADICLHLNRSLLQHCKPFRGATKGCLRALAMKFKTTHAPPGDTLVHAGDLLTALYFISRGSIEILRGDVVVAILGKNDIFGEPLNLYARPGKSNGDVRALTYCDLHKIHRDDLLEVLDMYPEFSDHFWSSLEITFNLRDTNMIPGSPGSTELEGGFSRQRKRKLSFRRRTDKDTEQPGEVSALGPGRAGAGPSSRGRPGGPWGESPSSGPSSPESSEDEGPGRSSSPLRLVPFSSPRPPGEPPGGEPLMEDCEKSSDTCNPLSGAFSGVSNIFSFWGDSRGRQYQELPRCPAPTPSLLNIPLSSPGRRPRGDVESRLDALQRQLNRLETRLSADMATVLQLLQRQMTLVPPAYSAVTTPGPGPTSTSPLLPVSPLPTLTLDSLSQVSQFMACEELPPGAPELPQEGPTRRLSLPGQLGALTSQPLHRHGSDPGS
A general note: In qHTS, concentration-response curves come from the screen itself.
As for `COP(=S)(OC)Oc1ccc(S(=O)(=O)N(C)C)cc1`, the “activity change, negative = inhibition” value was 5.52%.
Turning to `CN1C(=O)CC(=O)N(c2ccccc2)c2cc(Cl)ccc21`, the “activity change, negative = inhibition” value is 2.55%.
`NNc1ccccc1`: the “activity change, negative = inhibition” value is 3.85%.
Consider `C=CCN1C[C@H](C)N([C@H](c2ccc(C(=O)N(CC)CC)cc2)c2cccc(OC)c2)C[C@H]1C`, for which the Potency was 3.98 µM (active).
As to `Nc1ccccc1`, the “activity change, negative = inhibition” value is 3.38% [at 92.2 µM].
As for `CCC1(CC)C(=O)C=CNC1=O`, the “activity change, negative = inhibition” value is 5.99%.
Turning to `C[C@@H](N)[C@@H](O)c1ccccc1`, the “activity change, negative = inhibition” value is 2.11% [at 20.6 µM].
With `C[C@]12CCC(=O)C=C1CC[C@@H]1[C@@H]2CC[C@@]2(C)[C@H]1CC[C@]2(C)O`, the “activity change, negative = inhibition” value was -6.1% [at 92.2 µM].
`COc1cc(OC)c(OC)cc1C=O`: the “activity change, negative = inhibition” value was 2.81% [at 92.2 µM].
With `COC(=O)[C@@H](N)CCCN/C(N)=N/[N+](=O)[O-]`, the “activity change, negative = inhibition” value was 20.7%.
On to `O=C1CN=C(c2ccccc2)c2cc([N+](=O)[O-])ccc2N1`, for which the “activity change, negative = inhibition” value was -19.6%.
